Growth inhibition data for nine compounds are collected here from PubChem BioAssay (NCI).

Test [1] in a line: NCI Yeast Anticancer Drug Screen. Data for the rad50 strain (AID 155).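 Note: 0% = growth of vehicle-only cultures of the same strain.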 Conditions: S. cerevisiae rad50 strain growth inhibition, stronger effect = higher value. Summed up:
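Yeast carrying a defined DNA repair defect were exposed to test compounds, and growth was compared with vehicle-treated controls to give percent inhibition.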

Test [2] is described as follows: NCI Yeast Anticancer Drug Screen. Data for the mec2-1 strain (AID 157). Conditions: S. cerevisiae mec2-1 strain, stronger effect = higher value. Put shortly: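 Cells of the genetically defined mec2-1 yeast strain are incubated with test compound. Inhibition of growth is calculated against vehicle-treated controls.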
Test [3] in a line: NCI Yeast Anticancer Drug Screen. Data for the sgs1 mgt1 strain (AID 161).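 Note: 0% = growth of cultures given vehicle only.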 Conditions: S. cerevisiae sgs1 mgt1 strain, stronger effect = higher value. Summed up: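 Genetically altered yeast, compound exposure, growth inhibition relative to vehicle.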
Test [4] in a line: NCI Yeast Anticancer Drug Screen. Data for the cln2 rad14 strain (AID 165).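 Note: 0% = growth equal to vehicle treated cultures.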 To be noted: S. cerevisiae cln2 rad14 strain, stronger effect = higher value. Summed up: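 The screen exposed genetically defined yeast (cln2 rad14) to test compounds and scored growth inhibition relative to vehicle-treated controls.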
Test [5] is described as follows: NCI Yeast Anticancer Drug Screen. Data for the bub3 strain (AID 167). To be noted: S. cerevisiae bub3 mutant strain, stronger effect = higher value. Summed up: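 Compounds were applied to a genetically altered yeast strain carrying a cell-cycle control defect. Growth inhibition was scored against vehicle-treated controls.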
The nature of test [6]: NCI Yeast Anticancer Drug Screen. Data for the mlh1 rad18 strain (AID 175). Conditions: S. cerevisiae mlh1 rad18 strain growth inhibition, stronger effect = higher value. Put shortly:
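Compound-treated yeast growth, normalised to vehicle controls. Strain bears defined DNA repair mutations.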

Setting [7] is: at 5.0 µM (retest, dose inferred, filed as 0.5).
The mark [8] stands for this setting: at 50.0 µM (retest, dose inferred, filed as 5.0).

The panel holds about 79,000 compounds, 15% with a hit somewhere; the sample as a whole holds those more often. Unmarked numbers belong to inactive results. Activity calls are given as the source filed them. Cut-off read from the data, not from the text of the source: active = growth inhibition above about 70%; inactive = the rest.

Turning to `CCOC(=O)NC(c1ccc(C(NC(=O)OCC)P(=O)(O)NC23CC4CC(CC(C4)C2)C3)cc1)P(=O)(O)NC12CC3CC(CC(C3)C1)C2` (configuration not stated), the growth inhibition in test [1] (setting [7]) is -8%; in test [1] (setting [8]), -6%; in test [1] (at 50.0 µM) it was 60.4%; in test [2] (setting [7]), 5%; in test [2] (setting [8]), -10%; in test [2] (at 50.0 µM) it was 84.2% (active). Besides, the growth inhibition in test [3] (setting [7]) is -8%; in test [3] (setting [8]), -24%; in test [3] (at 50.0 µM) it was 81% (active); in test [4] (setting [7]), -30%; in test [4] (setting [8]), -2%; in test [4] (at 50.0 µM) it was 71.8% (active). Besides, the growth inhibition is 13% in test [5] (setting [7]); -7% in test [5] (setting [8]); 91% (active) in test [5] (at 50.0 µM); -31% in test [6] (setting [7]); -21% in test [6] (setting [8]); 76.4% (active) in test [6] (at 50.0 µM).

Take `CCCCCCCCCCCCCCCCN(CC)CC`: the growth inhibition was 99% (active) in test [1] (setting [7]); 99% (active) in test [1] (setting [8]); 99.6% (active) in test [1] (at 50.0 µM); 99% (active) in test [2] (setting [7]); 99% (active) in test [2] (setting [8]); 99.7% (active) in test [2] (at 50.0 µM). Besides, the growth inhibition is 99% (active) in test [3] (setting [7]); 100% (active) in test [3] (setting [8]); 99.4% (active) in test [3] (at 50.0 µM); 97% (active) in test [4] (setting [7]); 99% (active) in test [4] (setting [8]); 99.3% (active) in test [4] (at 50.0 µM). In addition, the growth inhibition was 98% (active) in test [5] (setting [7]); 99% (active) in test [5] (setting [8]); 99.7% (active) in test [5] (at 50.0 µM); 99% (active) in test [6] (setting [7]); 99% (active) in test [6] (setting [8]); 99.6% (active) in test [6] (at 50.0 µM).

On to `CC(C)(C)CC(C)(C)c1ccc(OCCSC(=N)N)cc1`, for which the growth inhibition in test [1] (setting [7]) was 95% (active); in test [1] (setting [8]), 100% (active); in test [1] (at 50.0 µM), 99.3% (active); in test [2] (setting [7]), 99% (active); in test [2] (setting [8]) it was 100% (active); in test [2] (at 50.0 µM), 99.6% (active). Further, the growth inhibition in test [3] (setting [7]) was 75% (active); in test [3] (setting [8]), 99% (active); in test [3] (at 50.0 µM), 99.2% (active); in test [4] (setting [7]), 99% (active); in test [4] (setting [8]), 99% (active); in test [4] (at 50.0 µM), 98.6% (active). The growth inhibition in test [5] (setting [7]) is 99% (active); in test [5] (setting [8]), 100% (active); in test [5] (at 50.0 µM), 99.4% (active); in test [6] (setting [7]), 99% (active); in test [6] (setting [8]), 99% (active); in test [6] (at 50.0 µM), 99.2% (active).

As for `C=C/C=C/CC=C`, the growth inhibition in test [1] (setting [7]) is -151%; in test [1] (setting [8]), 38%; in test [1] (at 50.0 µM) it was 34.2%; in test [2] (setting [7]), -48%; in test [2] (setting [8]) it was -41%; in test [2] (at 50.0 µM) it was 1.2%. In addition, the growth inhibition is -62% in test [3] (setting [7]); -38% in test [3] (setting [8]); 6.6% in test [3] (at 50.0 µM); -45% in test [4] (setting [7]); -50% in test [4] (setting [8]); 85.3% (active) in test [4] (at 50.0 µM). The growth inhibition in test [5] (setting [7]) was -60%; in test [5] (setting [8]), -46%; in test [5] (at 50.0 µM), 21.4%; in test [6] (setting [7]), -120%; in test [6] (setting [8]), -90%; in test [6] (at 50.0 µM), 59.9%.

For `Cn1c2ccccc2c2c(C#N)c(C#N)c([N+](=O)[O-])cc21`, the growth inhibition in test [1] (setting [7]) was 30%; in test [1] (setting [8]) it was 98% (active); in test [1] (at 50.0 µM), 97.2% (active); in test [2] (setting [7]) it was 29%; in test [2] (setting [8]), 98% (active); in test [2] (at 50.0 µM), 78.5% (active). In addition, the growth inhibition is 9% in test [3] (setting [7]); 98% (active) in test [3] (setting [8]); 75.2% (active) in test [3] (at 50.0 µM); 9% in test [4] (setting [7]); 97% (active) in test [4] (setting [8]); 42% in test [4] (at 50.0 µM). In addition, the growth inhibition in test [5] (setting [7]) is 27%; in test [5] (setting [8]), 98% (active); in test [5] (at 50.0 µM), 93.2% (active); in test [6] (setting [7]), 26%; in test [6] (setting [8]), 98% (active); in test [6] (at 50.0 µM), 76.8% (active).

With `Cc1cccc2c1C1OC(=O)C3CCC=C2C31` (configuration not stated), the growth inhibition was -146% in test [1] (setting [7]); -134% in test [1] (setting [8]); 30.4% in test [1] (at 50.0 µM); -49% in test [2] (setting [7]); -55% in test [2] (setting [8]); 53.9% in test [2] (at 50.0 µM). The growth inhibition in test [3] (setting [7]) is -56%; in test [3] (setting [8]), -58%; in test [3] (at 50.0 µM) it was 12.8%; in test [4] (setting [7]), -45%; in test [4] (setting [8]), -39%; in test [4] (at 50.0 µM) it was 64.9%. The growth inhibition was -41% in test [5] (setting [7]); -52% in test [5] (setting [8]); 28.1% in test [5] (at 50.0 µM); -107% in test [6] (setting [7]); -101% in test [6] (setting [8]); 41.8% in test [6] (at 50.0 µM).

As for `Cc1cc(N)c2ccccc2[n+]1CCCCCCCCCC[n+]1c(C)cc(N)c2ccccc21`, the growth inhibition in test [1] (setting [7]) was 42%; in test [1] (setting [8]) it was 98% (active); in test [1] (at 50.0 µM), 89.3% (active); in test [2] (setting [7]) it was 47%; in test [2] (setting [8]) it was 95% (active); in test [2] (at 50.0 µM), 92.8% (active). Also, the growth inhibition in test [3] (setting [7]) was 98% (active); in test [3] (setting [8]) it was 96% (active); in test [3] (at 50.0 µM), 92.3% (active); in test [4] (setting [7]), 90% (active); in test [4] (setting [8]), 99% (active); in test [4] (at 50.0 µM), 91% (active). Also, the growth inhibition in test [5] (setting [7]) is 97% (active); in test [5] (setting [8]) it was 98% (active); in test [5] (at 50.0 µM), 91% (active); in test [6] (setting [7]) it was 51%; in test [6] (setting [8]), 97% (active); in test [6] (at 50.0 µM), 81.3% (active).

`O=C(NNc1nc(-c2ccccc2)cs1)Nc1ccccc1`: the growth inhibition in test [1] (setting [7]) was 30%; in test [1] (setting [8]), 54%; in test [1] (at 50.0 µM), 77.2% (active); in test [2] (setting [7]) it was 19%; in test [2] (setting [8]), 44%; in test [2] (at 50.0 µM), 90.1% (active). For the same compound, the growth inhibition in test [3] (setting [7]) is 99% (active); in test [3] (setting [8]), 98% (active); in test [3] (at 50.0 µM), 88.5% (active); in test [4] (setting [7]), 98% (active); in test [4] (setting [8]), 97% (active); in test [4] (at 50.0 µM), 23.6%. For the same compound, the growth inhibition is 99% (active) in test [5] (setting [7]); 97% (active) in test [5] (setting [8]); 83.8% (active) in test [5] (at 50.0 µM); 48% in test [6] (setting [7]); 66% in test [6] (setting [8]); 75.1% (active) in test [6] (at 50.0 µM).

Turning to `Cc1ccc(S(=O)(=O)Nc2ccccc2Cl)cc1`, the growth inhibition in test [1] (setting [7]) is 11%; in test [1] (setting [8]) it was 95% (active); in test [1] (at 50.0 µM), 94% (active); in test [2] (setting [7]), 11%; in test [2] (setting [8]), 97% (active); in test [2] (at 50.0 µM), 77.3% (active). In addition, the growth inhibition in test [3] (setting [7]) is 7%; in test [3] (setting [8]) it was 99% (active); in test [3] (at 50.0 µM), 96.5% (active); in test [4] (setting [7]) it was 6%; in test [4] (setting [8]), 96% (active); in test [4] (at 50.0 µM), 88.5% (active). The growth inhibition in test [5] (setting [7]) is 5%; in test [5] (setting [8]) it was 98% (active); in test [5] (at 50.0 µM), 94.2% (active); in test [6] (setting [7]), 13%; in test [6] (setting [8]), 97% (active); in test [6] (at 50.0 µM), 93.8% (active).
